The source of these data is ChEMBL document CHEMBL3433997, “St. Jude Leishmania screening dataset” (2016).

The assay deals with Hexose transporter 1 (Plasmodium falciparum) (UniProt O97467). Nature of the assay: ST_JUDE_LEISH: Cytotoxicity at 2uM final concentration against transgenic Leishmania Mexicana promastigotes LmPfHT that are glucose transport deficient and complemented with the Plasmodium falciparum hexose transporter. Activity is measured by DNA content using SYBR green in vitro. It counts as functional.
`O=C(Nc1ccc([N+](=O)[O-])cc1O)Nc1ccccc1Oc1ccccc1`: the inhibition is -0.84%.
As to `Cc1cc(-c2ccc(NC(=O)N3CCc4cc(Br)c(N5CCN(C)CC5)cc43)cc2)ccc1C#N`, the inhibition came to 18.9%.
On to `Cc1ccccc1C1CCN(C2CCC(NC(=O)/C=C/c3ccc(Cl)cc3)CC2)CC1` (stereo not given), for which the inhibition stood at 2.6%.
The figure for `CC1(C)NC(N)=NC(=N)N1OCc1cccc(Cl)c1Cl` is 3.75%.
In the case of `CCN(CC)CCCNc1nccc(N(C)c2ccc(NC(=O)Nc3cc(C(F)(F)F)ccc3F)cc2)n1`, the inhibition worked out at 9.93%.
`CCCCN(CCCC)CCCN(CCCN(CCCC)CCCC)c1cc(C)nc(Nc2ccc(Cl)cc2)n1`: the inhibition worked out at 0.22%.
On to `COc1ccc(CCC(C)N2CC(N)C(c3cn(C)c4cnccc34)C2)cc1` (stereo not given), for which the inhibition was 9.62%.
With `N=C(N)Nc1nc(-c2cccc(NC(=O)Cc3ccccc3)c2)cs1`, the inhibition stood at 4.02%.
For `COc1ccc(-c2c3c(=O)n(C)c(=O)n(C)c3c3nnc4ccccc4n23)cc1`, the inhibition was determined as 1.06%.
For the molecule `CC(C)=CCc1c(-c2ccc(O)cc2O)oc2c3c(cc(O)c2c1=O)OC(C)(C)C=C3`, the inhibition is 4.6%.
Then `Cc1cc(F)ccc1[C@H]1C[C@H](N2CCOCC2)CCN1C(=O)N(C)[C@@H](C)c1cc(C(F)(F)F)cc(C(F)(F)F)c1`, with 0.17%.
As to `CCOc1cc(Cc2cnc(N)nc2N)ccc1OC`, the inhibition stood at 0.12%.
As for `O=C(Nc1cccc(N2CCC(NCc3cnn(-c4cccc(F)c4)c3)CC2)c1)c1ccncc1`, the inhibition is 0.64%.
Turning to `CCCCC(CC)NC(=O)[C@H]1CNCCN1C(=O)CCCc1ccccc1` (stereo not given in full), the inhibition is 1.94%.
As to `CCOc1ccc(C(C)NC(=O)C2COc3ccccc3O2)cc1OCC` (stereo not given), the inhibition is 1.59%.
As for `CC(CC(=O)NCC1(c2ccc(F)cc2Cl)CCOCC1)C(=O)c1ccc(Cl)cc1` (stereo not given), the inhibition was 1.23%.
As to `CC(C)NCc1cccc(-c2ccc(NS(=O)(=O)c3cccc4cccnc34)cc2)c1`, the inhibition came to 8.78%.
Then `CS(=O)(=O)c1ccc(-c2cnc(N)c(-c3cccc(O)c3)c2)cc1`, with 6.49%.
On to `O=C(Nc1nc(-c2ccccn2)cs1)c1ccc(S(=O)(=O)N2CCc3ccccc32)cc1`, for which the inhibition was determined as 15.1%.
For the molecule `O=C(CCCCCNC(=O)c1ccc(O)c(-c2ccc(Cl)c(Cl)c2)c1)NCCc1ccc(Cl)c(Cl)c1`, the inhibition came out at 0.09%.
In the case of `Nc1nc(N)c2c(ccc3c2ccn3Cc2ccc3c(c2)OCO3)n1`, the inhibition was found to be 97.5%.
Turning to `CCCC1N=C(N)N=C(N)N1c1ccc(C)c(C)c1` (stereo not given), the inhibition was -2.19%.
`Cc1ccccc1C1CCN(c2ccc(C(=O)NC3CC3)cn2)CC1`: the inhibition is 1.26%.
Take `COc1ccc(CNC(=N)Nc2nc(-c3ccc(OCCCn4ccnc4)cc3)cs2)cc1`: the inhibition came out at 7.44%.
In the case of `CN1CCN(c2cc3c(cc2Cl)CCN3C(=O)Nc2ccc(NC(=O)c3ccc(C(F)(F)F)cc3)cc2)CC1`, the inhibition was found to be 8.45%.
As to `C=Cc1c(C2CCN(CCCCNC(=O)c3ccc(-c4ccc(C#N)cc4)cc3)CC2)ccc2c1CCCC2`, the inhibition worked out at 4.14%.
As to `Cc1cc(C(F)(F)F)n2nc(C(=O)N(C)Cc3cncn3Cc3ccc(F)cc3)cc2n1`, the inhibition worked out at 1.29%.
Regarding `Cc1cccc2nc(-c3cccc(-c4ccc(NC(=O)C(C)CN5CCN(C)CC5)cc4)c3)[nH]c12` (stereo not given), the inhibition came out at 0.53%.
`COc1ccc2ccccc2c1C=NN=c1cc[nH]c2ccc(F)cc12`: the inhibition stood at 2.24%.
For the molecule `OCCN1CCN(c2ccc(Nc3ccnc4cc5ccccc5cc34)cc2)CC1`, the inhibition worked out at 33.3%.
Regarding `O=C(NCCCCN1CCN(CC=Cc2ccccc2)CC1)c1ccc(NC(=O)c2cc(Cl)cc(Cl)c2)cc1`, the inhibition is -0.05%.
For the molecule `O=C(/C=C/c1ccc(Cl)cc1)NCCCCCN1CCCN(C(=O)Nc2cccc(Cl)c2)CC1`, the inhibition is -1.85%.
Take `O=S(=O)(c1c(Cl)cc(Cl)cc1Cl)N1CCCCC(c2ccc(F)c(F)c2)=N1`: the inhibition stood at 2.09%.
The figure for `Cc1cc(N)nc2ccc(-c3ccc(CN)cc3)cc12` is 6.77%; for `N=C(N)NN=Cc1ccc2ccc3ccccc3c2c1` it is 7.75%; for `C#Cc1cccc(NC(=O)[C@H](CC2CCCCC2)Nc2ccc(C#N)c3ccccc23)c1` it is 2.53%.
On to `Cc1cc(OCCCN2CCC(NS(=O)(=O)c3ccc(C(F)(F)F)cc3)CC2)c2ccccc2n1`, for which the inhibition was determined as 0.36%.
The figure for `Clc1cccc(CNc2nc(NCCc3c[nH]cn3)nc(NC3CCCCC3)n2)c1` is 3.97%.
The figure for `CCc1c[nH]c2c(N3CCCC3=O)cc(C(=O)N[C@@H](Cc3ccccc3)[C@H](O)CNC(C)(C)c3cccc(OC)c3)cc12` is 1.3%; for `CN(C)c1ccc(-c2ccc(C(=O)NC3CCN(Cc4ccc(C(C)(C)C)cc4)CC3)s2)cc1` it is 1.51%.
